Experimental data taken from PubChem BioAssay (NCI).
This is part of a sample that, as a whole, favours compounds with a hit. Of some 83,000 tested, about 20% had one in any assay.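 Testing used 96-well plates and a 48-hour single-concentration exposure. Example: -40 means 40% of the starting cells died.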 The source made the active and inactive calls. Rule for the calls: active = growth percent below 10; inactive = the rest.

How the values were obtained:
Assay in all cases: NCI-60 one-dose screen, 48 h (100 = growth as untreated, 0 = no growth, -100 = all killed)
Conditions in all cases: 10 µM unless noted
DU-145 prostate = tested on: DU-145 prostate
K-562 leukemia = tested on: K-562 leukemia
MALME-3M melanoma = tested on: MALME-3M melanoma
MDA-MB-231 breast = tested on: MDA-MB-231 breast
RXF 393 renal = tested on: RXF 393 renal
SF-268 CNS = tested on: SF-268 CNS
SF-295 CNS = tested on: SF-295 CNS
SF-539 CNS = tested on: SF-539 CNS
UACC-257 melanoma = tested on: UACC-257 melanoma
M14 melanoma = tested on: M14 melanoma
HCT-15 colon = tested on: HCT-15 colon
HT29 colon = tested on: HT29 colon
SNB-75 CNS = tested on: SNB-75 CNS
SNB-19 CNS = tested on: SNB-19 CNS
U251 CNS = tested on: U251 CNS
PC-3 prostate = tested on: PC-3 prostate
SK-MEL-5 melanoma = tested on: SK-MEL-5 melanoma
UACC-62 melanoma = tested on: UACC-62 melanoma
LOX IMVI melanoma = tested on: LOX IMVI melanoma
SK-MEL-28 melanoma = tested on: SK-MEL-28 melanoma

Measured: growth

CCN1C(=O)N(CC)C2C1NC(=S)N2/N=C/c1ccc(C(F)(F)F)cc1 (stereo unspecified)
inactive: DU-145 prostate 90.5% | K-562 leukemia 37% | MALME-3M melanoma 44.1% | MDA-MB-231 breast 66.2% | RXF 393 renal 52.6% | SF-268 CNS 77.7% | SF-295 CNS 66.3% | SF-539 CNS 79.8% | UACC-257 melanoma 78.9% | M14 melanoma 53.4% | HCT-15 colon 39.4% | HT29 colon 43.6% | SNB-75 CNS 48.5% | SNB-19 CNS 73.6% | U251 CNS 70.5% | PC-3 prostate 59.7% | SK-MEL-5 melanoma 52% | UACC-62 melanoma 47.4% | LOX IMVI melanoma 73.2% | SK-MEL-28 melanoma 76.3%

COC(=O)c1cc(Br)ccc1O
inactive: DU-145 prostate 110% | K-562 leukemia 111% | MALME-3M melanoma 102% | MDA-MB-231 breast 118% | RXF 393 renal 101% | SF-268 CNS 105% | SF-295 CNS 102% | SF-539 CNS 107% | UACC-257 melanoma 109% | M14 melanoma 105% | HCT-15 colon 101% | HT29 colon 103% | SNB-75 CNS 91.5% | SNB-19 CNS 108% | U251 CNS 102% | PC-3 prostate 94.5% | SK-MEL-5 melanoma 95.2% | UACC-62 melanoma 102% | LOX IMVI melanoma 94.7% | SK-MEL-28 melanoma 107%

O=c1cc(-c2ccccc2)[nH]c2ncc(-c3ccc(F)cc3)n12
inactive: DU-145 prostate 94.6% | K-562 leukemia 18.5% | MALME-3M melanoma 77.8% | MDA-MB-231 breast 62% | RXF 393 renal 72.3% | SF-268 CNS 80.6% | SF-295 CNS 46% | SF-539 CNS 73.8% | UACC-257 melanoma 83.1% | M14 melanoma 50.4% | HCT-15 colon 37.7% | HT29 colon 40.6% | SNB-75 CNS 68.3% | SNB-19 CNS 68.3% | U251 CNS 56% | PC-3 prostate 56.7% | SK-MEL-5 melanoma 54.9% | UACC-62 melanoma 36.6% | LOX IMVI melanoma 65.9% | SK-MEL-28 melanoma 73.4%

COc1ccc(CCN(CC(=O)N(CC(N)=O)C2CCC[C@@H]2OCc2ccccc2)C(=O)CN(C(=O)CN(CCc2ccc(Cl)cc2)C(=O)CN(C(=O)CN(C)Cc2ccccc2F)[C@H](C)C2CCCCC2)[C@H](C)C2CCCCC2)cc1OC (stereo partly specified)
inactive: DU-145 prostate 43.7% | K-562 leukemia 10.4% | MALME-3M melanoma 51.7% | MDA-MB-231 breast 29.7% | SF-268 CNS 26.5% | SF-539 CNS 33.7% | M14 melanoma 19.3% | HCT-15 colon 33.7% | SNB-75 CNS 53.5% | SNB-19 CNS 33.9% | U251 CNS 21.5% | PC-3 prostate 15% | UACC-62 melanoma 33.8% | SK-MEL-28 melanoma 32.5%
active: RXF 393 renal -10% | SF-295 CNS -0.412% | UACC-257 melanoma -5.66% | HT29 colon 0.386% | SK-MEL-5 melanoma -41.8% | LOX IMVI melanoma -33%

CC(=O)Oc1ccc(OC(C)=O)c2ccccc12
inactive: DU-145 prostate 116% | K-562 leukemia 49.6% | MALME-3M melanoma 107% | RXF 393 renal 87.1% | SF-268 CNS 87.5% | SF-295 CNS 105% | SF-539 CNS 99.9% | UACC-257 melanoma 78.1% | M14 melanoma 105% | HCT-15 colon 99.1% | HT29 colon 107% | SNB-75 CNS 105% | SNB-19 CNS 91.9% | U251 CNS 89% | PC-3 prostate 54.8% | SK-MEL-5 melanoma 60.2% | UACC-62 melanoma 78% | LOX IMVI melanoma 81.2% | SK-MEL-28 melanoma 111%
active: MDA-MB-231 breast -45.5%

CCOC(=O)c1c(C)nc2c(c1N)CC(=O)N2Cc1ccc(OC)cc1
active: SF-268 CNS 4.12% | SNB-75 CNS -5.39% | SNB-19 CNS 4.6% | U251 CNS 4.05%
inactive: DU-145 prostate 47.4% | K-562 leukemia 99.8% | MALME-3M melanoma 33.6% | MDA-MB-231 breast 19.6% | RXF 393 renal 37.7% | SF-295 CNS 28.5% | SF-539 CNS 26.4% | UACC-257 melanoma 49.4% | M14 melanoma 86.8% | HCT-15 colon 55.6% | HT29 colon 38.4% | PC-3 prostate 43% | SK-MEL-5 melanoma 53.7% | UACC-62 melanoma 25.7% | LOX IMVI melanoma 75.9% | SK-MEL-28 melanoma 55%

C=C(C)[C@@H]1CC[C@]2(C(=O)N3CCN(C)CC3)CC[C@]3(C)[C@H](CC[C@@H]4[C@@]5(C)CC[C@H](OC(=O)c6ccccc6C(=O)O)C(C)(C)[C@@H]5CC[C@]43C)[C@@H]12
inactive: DU-145 prostate 104% | K-562 leukemia 102% | MALME-3M melanoma 97.4% | MDA-MB-231 breast 96.9% | RXF 393 renal 111% | SF-268 CNS 92.8% | SF-295 CNS 104% | SF-539 CNS 97.6% | UACC-257 melanoma 107% | M14 melanoma 99.3% | HCT-15 colon 103% | HT29 colon 109% | SNB-75 CNS 85.1% | SNB-19 CNS 95.4% | U251 CNS 105% | PC-3 prostate 91% | SK-MEL-5 melanoma 99.5% | UACC-62 melanoma 101% | LOX IMVI melanoma 99.1% | SK-MEL-28 melanoma 105%

CCNC(=O)Oc1ccc(/C(=C(/C)Cc2ccc(OC)cc2)c2ccc(OCCN3CCCCC3)cc2)cc1
inactive: DU-145 prostate 83.5% | MALME-3M melanoma 68.1% | MDA-MB-231 breast 78.4% | RXF 393 renal 61.6% | SF-268 CNS 70% | SF-295 CNS 82.6% | SF-539 CNS 82.9% | UACC-257 melanoma 95.3% | HCT-15 colon 38.9% | SNB-75 CNS 69% | SNB-19 CNS 76% | U251 CNS 47.5% | PC-3 prostate 55.6% | SK-MEL-5 melanoma 46.2% | UACC-62 melanoma 58.4% | LOX IMVI melanoma 60.9% | SK-MEL-28 melanoma 67.6%
active: K-562 leukemia 0.352% | M14 melanoma -14.2% | HT29 colon 1.16%

O=C(NNC(=O)c1ccc(NC(=O)c2ccccn2)cc1)Nc1ccc2ccccc2c1
inactive: DU-145 prostate 110% | K-562 leukemia 106% | MALME-3M melanoma 123% | MDA-MB-231 breast 115% | RXF 393 renal 116% | SF-268 CNS 101% | SF-295 CNS 103% | SF-539 CNS 69% | UACC-257 melanoma 120% | M14 melanoma 115% | HCT-15 colon 105% | HT29 colon 109% | SNB-75 CNS 109% | SNB-19 CNS 91.8% | U251 CNS 101% | PC-3 prostate 107% | SK-MEL-5 melanoma 102% | UACC-62 melanoma 108% | LOX IMVI melanoma 115% | SK-MEL-28 melanoma 110%

Cc1ccc(/C=C/C(=O)Nc2ncc(Cc3ccc(F)cc3)s2)o1
inactive: DU-145 prostate 55.6% | K-562 leukemia 20.3% | MALME-3M melanoma 45.9% | MDA-MB-231 breast 77.7% | RXF 393 renal 66.9% | SF-268 CNS 53.3% | SF-295 CNS 35% | SF-539 CNS 48.2% | UACC-257 melanoma 76.3% | M14 melanoma 33.5% | HCT-15 colon 22% | HT29 colon 21.6% | SNB-75 CNS 52.1% | SNB-19 CNS 68.7% | U251 CNS 47.5% | PC-3 prostate 38.4% | SK-MEL-5 melanoma 45.3% | UACC-62 melanoma 31.5% | LOX IMVI melanoma 40.6% | SK-MEL-28 melanoma 59.7%

O=C1/C(=C/c2ccccc2F)CN(C(=O)C(Cl)Cl)C/C1=C\c1ccccc1F
active: DU-145 prostate -63.4% | K-562 leukemia -2.29% | MALME-3M melanoma -47% | MDA-MB-231 breast -49.1% | RXF 393 renal -76.3% | SF-268 CNS -0.301% | SF-295 CNS -46.2% | SF-539 CNS -85.9% | UACC-257 melanoma -17.5% | M14 melanoma -43.7% | HCT-15 colon -66.5% | HT29 colon 3.2% | SNB-75 CNS -18.4% | SNB-19 CNS -84.1% | U251 CNS -85.1% | PC-3 prostate -41.3% | SK-MEL-5 melanoma -77% | UACC-62 melanoma -59% | LOX IMVI melanoma -86.4% | SK-MEL-28 melanoma -58.9%

Cc1ccc(-c2nc3nc(-c4ccccc4)nc(N4CCCN(S(C)(=O)=O)CC4)c3o2)cc1
inactive: DU-145 prostate 57.1% | K-562 leukemia 84.5% | MALME-3M melanoma 55.5% | MDA-MB-231 breast 73.5% | RXF 393 renal 19.4% | SF-268 CNS 76% | SF-295 CNS 87.4% | SF-539 CNS 30.7% | UACC-257 melanoma 75.4% | M14 melanoma 70.9% | HCT-15 colon 73.3% | HT29 colon 58.4% | SNB-75 CNS 17.4% | SNB-19 CNS 86.5% | U251 CNS 69.7% | PC-3 prostate 68.3% | SK-MEL-5 melanoma 89.4% | UACC-62 melanoma 81.7% | LOX IMVI melanoma 71.7% | SK-MEL-28 melanoma 70.9%

Cc1nn(-c2ccccc2)c(N)c1N=C1NC(=O)/C(=C/c2ccc(Br)cc2)S1
inactive: DU-145 prostate 96.4% | K-562 leukemia 58.8% | MALME-3M melanoma 93.8% | MDA-MB-231 breast 86% | RXF 393 renal 151% | SF-268 CNS 81.6% | SF-295 CNS 87.2% | SF-539 CNS 83.4% | UACC-257 melanoma 111% | M14 melanoma 89.9% | HCT-15 colon 81.5% | HT29 colon 106% | SNB-75 CNS 85.2% | SNB-19 CNS 73.5% | U251 CNS 77.1% | SK-MEL-5 melanoma 99% | UACC-62 melanoma 77.6% | LOX IMVI melanoma 90.4%

CC1(C)CC[C@]2(C(=O)N[C@H](CO)Cc3ccccc3)CC[C@]3(C)C(=CC[C@@H]4[C@@]5(C)CCCNC(C)(C)[C@@H]5CC[C@]43C)[C@@H]2C1
active: K-562 leukemia 1.94%
inactive: DU-145 prostate 93.7% | MALME-3M melanoma 106% | MDA-MB-231 breast 70.1% | RXF 393 renal 78.4% | SF-268 CNS 85.7% | SF-295 CNS 102% | SF-539 CNS 90.4% | UACC-257 melanoma 106% | M14 melanoma 71.4% | HCT-15 colon 60.5% | HT29 colon 10.6% | SNB-75 CNS 87.1% | SNB-19 CNS 84.8% | U251 CNS 68.9% | SK-MEL-5 melanoma 90.7% | UACC-62 melanoma 78.5% | LOX IMVI melanoma 69.6% | SK-MEL-28 melanoma 106%

C=C(C)[C@@H]1CC[C@]2(C)[C@H](CC=C3[C@@H]4CC(C)(C)CC[C@]4(CO)CC[C@]32C)[C@@]1(C)CCCN
active: K-562 leukemia -47.7% | MALME-3M melanoma -45.7% | SF-539 CNS -61.5% | UACC-257 melanoma -85.2% | M14 melanoma -65.5% | HCT-15 colon -71.6% | HT29 colon -52.8% | U251 CNS -86.8% | LOX IMVI melanoma -97.2% | SK-MEL-28 melanoma -88.4%
inactive: DU-145 prostate 44% | MDA-MB-231 breast 27% | RXF 393 renal 31.6% | SF-268 CNS 67.6% | SF-295 CNS 90.6% | SNB-75 CNS 39.7% | SNB-19 CNS 79.5% | SK-MEL-5 melanoma 55.4% | UACC-62 melanoma 98.8%
